The list shows a part of the results. A number with no mark means an inactive call. Calls of active or inactive are those of the source.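 Rule for the calls: active = activation above the solvent-only control wells' mean plus 3 SD (cut at about 11% in these data); inactive = the rest.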
Molecular target: Neuropeptide Y receptor type 2 (Homo sapiens) (UniProt P49146)
Test: human Y2 receptor agonism – cell-based, fluorescence, counter-screen for NPY-Y1 potentiator project (AID 1698);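 note: 0% = DMSO with isoproterenol and 100% = 40 nM NPY maximal response; agonism lowers cAMP so well fluorescence drops in active wells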
Conditions: HEK293 Y2-CNGC, membrane potential fluorescence, agonist mode; at 3.6 µM; hits give high values

Sequence of Neuropeptide Y receptor type 2 (Homo sapiens) (P49146 whole entry, looked up): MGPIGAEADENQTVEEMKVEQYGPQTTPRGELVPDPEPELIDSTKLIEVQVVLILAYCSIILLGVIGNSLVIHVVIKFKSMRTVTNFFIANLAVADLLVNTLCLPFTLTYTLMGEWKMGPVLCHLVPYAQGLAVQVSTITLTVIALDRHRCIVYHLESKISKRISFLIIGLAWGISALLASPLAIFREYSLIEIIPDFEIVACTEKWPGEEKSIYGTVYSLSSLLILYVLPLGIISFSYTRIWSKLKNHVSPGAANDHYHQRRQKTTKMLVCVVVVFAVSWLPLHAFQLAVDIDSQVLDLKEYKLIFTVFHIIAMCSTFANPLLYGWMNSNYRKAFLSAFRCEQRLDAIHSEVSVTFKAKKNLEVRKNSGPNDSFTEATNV

Compound	activation
COCCn1nnnc1C(c1ccccc1Cl)N1CCN(c2ccccc2OC)CC1 (stereo unspecified)	6.66%
CC1=C/C(=N\OS(=O)(=O)c2ccccc2)C=CC1=O	26.8% (active)
O=C(c1cccs1)N1CCN(C(=O)N2CCOCC2)CC1	-9.63%
Cc1ccccc1NCC(=O)N/N=C\c1ccc([N+](=O)[O-])s1	39.5% (active)
CC(=O)c1ccc(NC(=O)C2CC(=O)Nc3nc4ccccc4n32)cc1 (stereo unspecified)	34.2% (active)
O=C(Nc1ccccc1C(F)(F)F)c1cc(-c2ccc(O)cc2)on1	-2.58%
O=[N+]([O-])c1cc(Cl)cc(/C=N/NC(=S)Nc2cc(S(=O)(=O)N3CCOCC3)ccc2Cl)c1O	63.2% (active)
O=C1/C(=C/c2coc3ccc(O)cc3c2=O)SC(=S)N1c1ccccc1	15.2% (active)
COC(=O)c1sc(-c2ccc(C(C)(C)C)cc2)cc1NC(=O)/C=C/C(=O)O	22.8% (active)
N#Cc1ccc(C(=O)Nc2nc(-c3cccs3)c(C(=O)C(F)(F)F)s2)cc1	0.24%
CCn1c2ccccc2c2cc(NC(=O)Nc3ccc([N+](=O)[O-])cc3C)ccc21	23.4% (active)
CSc1nc(-c2ccco2)nn1C(=O)c1ccccc1Cl	26% (active)
Cc1cccc(OCC(O)CN2CCN(CCN3C(=O)c4cccc5cccc(c45)C3=O)CC2)c1C (stereo unspecified)	63% (active)
COC(=O)c1ccc(NC(=O)CN(c2ccc(C)cc2)S(=O)(=O)c2c(C)n[nH]c2C)cc1	47% (active)
O=C(Nc1ccc2c(c1)CCC2)c1cccc(S(=O)(=O)Nc2ccccc2Cl)c1	10.3% (active)
CN1C(=O)c2ccccc2C(C(=O)NCCCN2CCCC2)C1c1c[nH]c2ccccc12 (stereo unspecified)	-0.28%
